Assay outcomes as filed in PubChem BioAssay.
SENP8 block-1 – inhibitors of human SENP8 protease. Q96LD8. purified SENP8, Z-RLRGG-aminoluciferin cleavage, luminescence. inhibition, % at 10 µM. hit rate 1.2% among 330,000; in the data active means inhibition above about 50%
Target sequence (Q96LD8 whole entry, looked up): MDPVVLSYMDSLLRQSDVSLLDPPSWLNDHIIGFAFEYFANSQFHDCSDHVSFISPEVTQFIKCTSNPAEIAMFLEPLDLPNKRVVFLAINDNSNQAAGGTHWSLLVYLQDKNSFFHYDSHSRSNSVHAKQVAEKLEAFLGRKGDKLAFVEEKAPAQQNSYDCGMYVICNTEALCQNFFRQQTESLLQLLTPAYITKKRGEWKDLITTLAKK
PPC-1+TRAIL kill – compounds killing PPC-1 cancer cells with TRAIL present (potentiator screen, no TRAIL-free arm); cell killing (% activity), % at 4 µM or 5 µM; hit rate 0.41% among 220,000; PPC-1 cells + TRAIL, ATPLite viability luminescence;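 active means cell killing above 50% in the first pass at 4 µM, then a duplicate retest at 5 µM averaging 50% or more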
SENP7 inh – blocks the human protease SENP7; Q9BQF6; recombinant SENP7, Z-RLRGG-aminoluciferin luminescence, 40 min; inhibition, % at 5 µM; hit rate 1.5% among 330,000;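 active means inhibition above about 50% at the single test dose, limit read from the data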
Target sequence (Q9BQF6 706-1050 limits assumed): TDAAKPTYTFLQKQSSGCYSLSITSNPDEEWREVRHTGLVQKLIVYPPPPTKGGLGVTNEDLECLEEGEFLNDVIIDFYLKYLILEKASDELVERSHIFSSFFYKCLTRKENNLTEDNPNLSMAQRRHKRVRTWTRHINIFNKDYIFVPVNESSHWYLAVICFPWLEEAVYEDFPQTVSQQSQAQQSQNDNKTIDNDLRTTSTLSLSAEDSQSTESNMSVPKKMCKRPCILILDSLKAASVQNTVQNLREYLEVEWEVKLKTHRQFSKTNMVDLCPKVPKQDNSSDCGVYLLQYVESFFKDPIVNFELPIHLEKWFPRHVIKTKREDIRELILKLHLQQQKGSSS
SENP6 inh – SENP6 protease inhibition | Recombinant SENP6 catalytic domain, aminoluciferin luminescence | AID 2599 | inhibition, % at 10 µM | hit rate 1.8% among 330,000 | Q9GZR1;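 active means inhibition above about 50% at the single tested dose, limit read from the data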
SENP8 block-2 – inhibitors of human SENP8 protease; Q96LD8; inhibition, % at 20 µM; recombinant SENP8, Nedd8 substrate fluorescence; AID 602440; hit rate 0.64% among 360,000; in the data active means inhibition mostly above about 40%, no sharp cut-off; inactive means mostly below about 27%
C8 TRAIL sens – sensitizes caspase-8 expressing cells to TRAIL. NB7+C8 cells + TRAIL, ATPlite viability luminescence. inhibition (viability loss, TRAIL sensitization), % at 10 µM. hit rate 1% among 360,000;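 active means compounds causing at least 50% loss of cell viability in the single-dose screen, relative to plate controls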
SENP8 conf – confirmation of human SENP8 protease inhibitors. shares compounds with SENP7 inh. Recombinant SENP8, Z-RLRGG-aminoluciferin luminescence, 60 min. inhibition, % at 12.5 µM. hit rate 40% among 6,200. AID 488912;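 active means mean inhibition across replicates above about 50%, limit read from the data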
SENP6 conf – confirmation of human SENP6 protease inhibitors; inhibition, % at 12.5 µM; shares compounds with SENP7 inh; AID 488915; hit rate 58% among 6,200; recombinant SENP6, Z-RLRGG-aminoluciferin luminescence
SENP7 conf – confirmation of human SENP7 protease inhibitors; hit rate 69% among 6,200; inhibition, % at 12.5 µM; recombinant SENP7, Z-RLRGG-aminoluciferin luminescence, 40 min; shares compounds with SENP7 inh
Casp3 SENP sel – caspase-3 inhibition (SENP selectivity assay) | purified caspase-3, Z-DEVD-aminoluciferin luminescence, 60 min | inhibition, % at 12.5 µM | hit rate 60% among 6,200 | shares compounds with SENP7 inh;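 active means mean inhibition above about 50%, limit read from the data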
Luc interf – counter-screen for SENP inhibitors: luminescence interference | shares compounds with SENP7 inh | Pre-incubated SENP8/Z-RLRGG-aminoluciferin, luciferase luminescence interference | inhibition, % at 12.5 µM | hit rate 39% among 6,200;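 active means mean inhibition above about 50% when retested at one dose, limit read from the data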
Each line names hits and unclear results; the compound was inactive in the other large screens (follow-up assays come after a bar, where shown). Only some compounds are listed: those with a hit (about 3% of all), similar ones and a draw of the others.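 How the source made its calls, unless noted: active means mean inhibition above about 50% in the one-dose retest (limit read from the data); inactive means the rest.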

COc1ccc(-c2noc(CCC(=O)Nc3cccnc3)n2)cc1	none (no result: PPC-1+TRAIL kill)
O=C(/C(=C/c1ccc(Cl)cc1)c1nc2ccccc2[nH]1)c1cccs1	none
COC(=O)c1cccc(S(=O)(=O)N2CCCC2)c1	none
Cc1ccccc1Cn1nnc(-c2cccc(C(=O)O)c2)n1	SENP6 inh 71 | SENP8 conf 64 | SENP6 conf 61 | SENP7 conf 86 | Casp3 SENP sel 52 | Luc interf 72
COc1ccc(NC(=O)COC(=O)c2cc(Cl)ccc2O)cc1S(=O)(=O)N1CCCCC1	none (no result: PPC-1+TRAIL kill)
Cc1ccc(CC(=O)Nc2ncc([N+](=O)[O-])s2)cc1	SENP8 block-1 88, SENP7 inh 63, SENP6 inh 91 | SENP8 conf 93 | SENP6 conf 93 | SENP7 conf 99 | Casp3 SENP sel 91 | Luc interf 55
CCCC(=O)Nc1ccc(NC(=O)c2cccc(OC)c2)nc1	SENP6 inh 52 | SENP8 conf inactive | SENP6 conf inactive | SENP7 conf 75 | Casp3 SENP sel 76 | Luc interf 52
O=C(NC(C(=O)O)c1ccccc1)c1ccccc1 (stereo unspecified)	none (no result: SENP8 block-1, SENP7 inh, SENP6 inh)
CN(C)S(=O)(=O)Oc1ccc(C(=O)Nc2ccc([N+](=O)[O-])cc2)cc1	none
C#CCOCCOCCOCCNc1nc(N2CCN(C(=O)Cn3cc(CC(C)O)nn3)CC2)nc(N2CCN(C(=O)[C@H](CCCCN)n3cc(CC(C)O)nn3)CC2)n1 (stereo partly specified)	none (no result: SENP8 block-1, PPC-1+TRAIL kill, SENP7 inh, SENP6 inh)
Cc1ccc(C(=O)OCC(=O)c2ccc(Cl)s2)s1	SENP6 inh 53.7 | SENP8 conf 51.7 | SENP6 conf inactive | SENP7 conf 80.1 | Casp3 SENP sel inactive | Luc interf inactive
CCc1ccc(N=Nc2ccc(O)c3[nH]cnc23)cc1	none (no result: PPC-1+TRAIL kill)
COC(=O)c1cc(/C=C/c2ccccc2)[nH]n1	SENP6 inh 52.3 (no result: PPC-1+TRAIL kill) | SENP8 conf inactive | SENP6 conf inactive | SENP7 conf 81.9 | Casp3 SENP sel 63.5 | Luc interf inactive
CCNC(=O)O/N=C(\C)c1sc(-c2ccc(Cl)cc2)nc1C	SENP8 block-1 88.9, SENP7 inh 91.1, SENP6 inh 92.1 | SENP8 conf 79.2 | SENP6 conf 79.2 | SENP7 conf 95.0 | Casp3 SENP sel 81.5 | Luc interf 66.5
CCN(c1ccccc1)S(=O)(=O)c1cccc(C(=O)Nc2cccc(C)n2)c1	none (no result: SENP8 block-1, PPC-1+TRAIL kill, SENP7 inh, SENP6 inh)
CN1CCN(/N=C/c2ccc(-c3ccccc3)cc2)CC1	SENP8 block-1 79, SENP7 inh 83 | SENP8 conf 82 | SENP6 conf 86 | SENP7 conf 98 | Casp3 SENP sel 90 | Luc interf 50
Nc1cc(Cl)nc(N/N=C/c2c(O)ccc3ccccc23)n1	SENP6 inh 57.9 | SENP8 conf inactive | SENP6 conf inactive | SENP7 conf 84.5 | Casp3 SENP sel inactive | Luc interf inactive
CCOc1ccc(C(=O)Nc2cccc(NC(=O)c3cccs3)c2)cc1[N+](=O)[O-]	none (no result: SENP8 block-1, SENP7 inh, SENP6 inh)
CCS(=O)c1ccccc1C(=O)OCC(=O)Nc1ccc2ccccc2c1 (stereo unspecified)	none (no result: PPC-1+TRAIL kill)
C=CC[C@@]12C=C(OC)C(=O)C(OC)=C1O[C@H](c1ccc3c(c1)OCO3)[C@H]2C	none (no result: PPC-1+TRAIL kill)
CC(Nc1ccc(S(=O)(=O)N2CCN(C)CC2)cc1[N+](=O)[O-])c1ccccc1 (stereo unspecified)	none (no result: PPC-1+TRAIL kill)
CCN1C(=O)c2cccc3c(S(=O)(=O)Nc4ncccc4C)ccc1c23	SENP7 inh 64.4 | SENP8 conf inactive | SENP6 conf inactive | SENP7 conf inactive | Casp3 SENP sel inactive | Luc interf inactive
O=C(/C=C/c1ccccc1)n1cnnc1SC/C=C/c1ccccc1	SENP6 inh 58.9 | SENP8 conf inactive | SENP6 conf inactive | SENP7 conf 68.4 | Casp3 SENP sel inactive | Luc interf inactive
O=C(Cc1ccc(Cl)cc1)c1ccc(O)cc1	SENP6 inh 51.0 | SENP8 conf 54.9 | SENP6 conf inactive | SENP7 conf 78.7 | Casp3 SENP sel inactive | Luc interf 63.3
Cc1occc1C(=O)Nc1ccc2ccccc2c1	SENP8 block-1 82.2 | SENP8 conf inactive | SENP6 conf 95.6 | SENP7 conf 102.3 | Casp3 SENP sel 91.7 | Luc interf 94.7
CN(C)CCCNC(=O)c1ccccn1	none
c1cc2c3c(cccc3c1)C(N1CCCCC1)=N2	SENP6 inh 68.8 | SENP8 conf inactive | SENP6 conf inactive | SENP7 conf inactive | Casp3 SENP sel inactive | Luc interf inactive
COc1cc(NC(C)CCCN)c2ncccc2c1Oc1ccccc1 (stereo unspecified)	SENP6 inh 74 | SENP8 conf inactive | SENP6 conf inactive | SENP7 conf inactive | Casp3 SENP sel inactive | Luc interf inactive
CCN1C(=O)CS/C1=N\S(=O)(=O)c1ccc(Cl)cc1	none
Cc1nn(Cc2ccccc2)c(C)c1C(=O)N1CCN(CC(=O)Nc2ccc(F)cc2)CC1	SENP7 inh 53 (no result: PPC-1+TRAIL kill) | SENP8 conf inactive | SENP6 conf inactive | SENP7 conf inactive | Casp3 SENP sel inactive | Luc interf inactive
Cc1cc(C)n2nc(C(=O)Nc3ccc4c(c3)OCO4)nc2n1	none
O=C(Nc1ccc2ccccc2c1)c1ccccc1O	SENP8 block-1 95.5, SENP7 inh 96.3, SENP6 inh 99.1, C8 TRAIL sens 72.0 (no result: PPC-1+TRAIL kill) | SENP8 conf 93.5 | SENP6 conf 96.5 | SENP7 conf 102.1 | Casp3 SENP sel 92.1 | Luc interf 64.0
CN1C(=O)C(CC(=O)O)S/C1=N\N=C\c1ccc(O)cc1O (stereo unspecified)	SENP6 inh 60.6 | SENP8 conf inactive | SENP6 conf inactive | SENP7 conf 73.6 | Casp3 SENP sel 79.5 | Luc interf inactive
Cc1ccc(-c2cnc3c(c2)C(=O)N([C@H](C)CO)C[C@@H](C)[C@@H](CN(C)C(=O)Cc2ccccc2)O3)cc1	none (no result: SENP8 block-1, PPC-1+TRAIL kill, SENP7 inh, SENP6 inh)
CCC(=O)Nc1cccc(-c2ccc(N3CCC(C)CC3)nn2)c1	SENP7 inh 59.3, SENP6 inh 68.7, C8 TRAIL sens 93.9 (no result: PPC-1+TRAIL kill) | SENP8 conf inactive | SENP6 conf 56.0 | SENP7 conf 83.9 | Casp3 SENP sel 73.0 | Luc interf inactive
